# Article PMC12136788
# Substitutions are numbered along the chain they refer to. The full ranking holds about 5,800 sequences; the median of “enrichment r” is about 0.68, and the highest 2% start at about 11. This is one part of a sample in which the highest values are shown more often than they occur.
# T1: UNK ZnF1-6 (called full-length) (human, UniProt Q9C0B0 30-357)
# T1 sequence: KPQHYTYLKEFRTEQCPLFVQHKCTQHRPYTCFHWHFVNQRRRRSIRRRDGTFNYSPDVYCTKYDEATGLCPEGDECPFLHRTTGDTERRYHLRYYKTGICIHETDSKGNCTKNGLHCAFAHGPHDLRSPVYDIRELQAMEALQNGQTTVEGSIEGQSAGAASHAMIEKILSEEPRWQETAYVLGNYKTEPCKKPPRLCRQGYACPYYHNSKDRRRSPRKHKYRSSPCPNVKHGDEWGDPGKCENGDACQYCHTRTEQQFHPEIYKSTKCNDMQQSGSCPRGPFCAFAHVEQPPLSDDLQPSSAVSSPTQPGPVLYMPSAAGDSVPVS
# B1: ENSG00000107863:be:win_4801|CDS|ENSG00000107863|bound_else_gene|NA|bound_elsewhere_windowed (ssRNA)
# RNA: GGGAGUUCUACAGUCCGACGAUCUCCAGUCGACUGAGCCCUGAGGUGCAAUCCGUGGCAGAGAGCAAGGGGGACGAGGCAGAUGACGAGAGAAGCGAACUCAUCAGUGAAGGGCGGCCUGUGGAAACCGACAGCGAGAGCGAGCAACAGAGGAUUGAGCAUCA
# B2: chr17:41691520:41691533:+|3pUTR|ENSG00000173812|msi1_unk|total|mutant (ssRNA)
# RNA: GGGAGUUCUACAGUCCGACGAUCGGAACAAAUCUCAAACUGAUCCAUCAGUCAUGCCGCCCGCUGCCGAGCUUGCAACUUAACCGCAGCAGCUGCCCAAUGCCAUGUGAAGUAACAAACUGGUUUUUGGUUUUUUUUUCCCCUCAACAGAGGAUUGAGCAUCA
# B3: chr19:5558166:5561399:-|three_prime_utr|ENSG00000223573|control|control|control (ssRNA)
# RNA: GGGAGUUCUACAGUCCGACGAUCCCAGCUGAUGCACACUGCUUCAGACACUCCUGCUGGAGCCCCAGUCCCUGACAAGGACCUAGGACAUUUUUGCUCCUGCCCAGCCUAUCGGGAGGGAGCCUUGAGCCUUUCAGCUCUGCUCAACAGAGGAUUGAGCAUCA
# B4: ENSG00000070961:be:win_51|CDS|ENSG00000070961|bound_else_gene|NA|bound_elsewhere_windowed (ssRNA)
# RNA: GGGAGUUCUACAGUCCGACGAUCUUUGAAGGAAGCUAAUCAUGAUGGAGACUUUGGAAUUACGCUCGCAGAGCUGCGGGCUCUCAUGGAGCUCAGGUCCACAGAUGCAUUACGAAAAAUACAGGAAAGCUAUGGAGAUGUCUACAACAGAGGAUUGAGCAUCA
# B5: chr16:48080881:48083801:-|three_prime_utr|ENSG00000140798|control|control|control (ssRNA)
# RNA: GGGAGUUCUACAGUCCGACGAUCUGAGUUUGACAAGCCUGAAGUCCUUGCAGAGAAGCCAGAUUCUGCAUUUGCGAUGUUACUAGCAGCAGAAGUCAGAUUGUAGAGGUCCUGGCGGCUGAUUCUAGAGGAGGAAGAGGCUCUCAACAGAGGAUUGAGCAUCA
# B6: chr1:205790044:205790145:-|3pUTR|ENSG00000133065|msi1|FALSE|bound_elsewhere (ssRNA)
# RNA: GGGAGUUCUACAGUCCGACGAUCAGAUUCUUCUGCCUCUUUCUCCUUUCCAGACCCCUACUCUGUGCAGUGCUGACCACAGCUAGAGCCACCGCCCCAUUGCUCAACCAGUAUUUAUUUCCCUAAACGACCCUUCCUCACAUUCAACAGAGGAUUGAGCAUCA
# B7: chr11:107429260:107429366:-|CDS|ENSG00000152404|unk|FALSE|unique (ssRNA)
# RNA: GGGAGUUCUACAGUCCGACGAUCGAGGAAACCCACAUAUUCAGAUAAAGCACAAAAUUGUCAAGAAAGUAGAGAAUCAGACUUAGUAAAAUAUGGUAACAGUUCAAGGGAUAGAUAUGCUACAACAGAUACUGCAAAAAAUAGCAACAGAGGAUUGAGCAUCA
# B8: chr7:5606511:5606625:+|3pUTR|ENSG00000075618|msi1_unk|FALSE|overlapping (ssRNA)
# RNA: GGGAGUUCUACAGUCCGACGAUCGGGUGUCUUGGUCUUUUAUUUUUUGUAAGUGUCAUUUGUAUAACUCUAAACGCCCAUGAUAGUAGCUUCAAACUGGAAAUAGCGAAAUAAAAUAACUCAGUCUGCAGCCCCAGGCCGGCCCAACAGAGGAUUGAGCAUCA
# B9: chr11:62152232:62152344:+|3pUTR|ENSG00000149503|unk|FALSE|unique (ssRNA)
# RNA: GGGAGUUCUACAGUCCGACGAUCUGCUCUGUAAAUAGUUGUUUUAAUUUAGCUGAAUGUUAGCAUUUUAGUCUUUGGCAUUUUAGCGUUUGGGAGGUAGAUUAAUAAAGUAUAUUCCUUCAAGCCUGCUGUUGAUACCAUGAACAACAGAGGAUUGAGCAUCA
# B10: chr10:104129887:104130138:-|three_prime_utr|ENSG00000197748|control|control|control (ssRNA)
# RNA: GGGAGUUCUACAGUCCGACGAUCAAAAAAUCAUUUCAUUUGGGUAAAAUGAUUUCCUUUUCUUUCUUACUGGGAAAUUGAAGUAGCAUGUCCUCUGAGUUGCAUGUUUUAGAUAAAAAAUUGUUUAAUUUUAGCCUUAAUUGUCAACAGAGGAUUGAGCAUCA
# B11: chr15:38352922:38353023:+|3pUTR|ENSG00000166068|msi1|total|mutant (ssRNA)
# RNA: GGGAGUUCUACAGUCCGACGAUCUACAUAUAAAUUUAUUUCUUUUGCAGAGCAUUAUAUUACUGGAUGUUUAAUUUACAAAACCGUUGGGUAAAUGUUCCAACAAACUUUAAAGUACCUUGAAGUCAAAUUGUCUGUUUUUGUCAACAGAGGAUUGAGCAUCA
# B12: chr18:9400975:9401076:+|3pUTR|ENSG00000128791|msi1|FALSE|unique (ssRNA)
# RNA: GGGAGUUCUACAGUCCGACGAUCUAUAAAAAUAGAUAAUGCUCUUGGACACAUUUUGUAUUAUUCAUGAUCUGAAUAGUAGUUAGUUAAAAGAUCAUUUGUAAUAUUAUGAUCAACUGUUAUAAAUUAAGGUCUUAAUACCUUCAACAGAGGAUUGAGCAUCA
# B13: chr3:46835109:46836203:-|three_prime_utr|ENSG00000160808|control|control|control (ssRNA)
# RNA: GGGAGUUCUACAGUCCGACGAUCUGAAGGCACAAGCUGUUCCAGUAUAAUAAAGAAAAUAAUUAAAUUAAGAAAAGUUAUACUAGAAAUAAGAUAUAGGUAUGAUUAUUAUUAAUCAUUAGUUUGUAGUAUUACUUUGUUCUACAACAGAGGAUUGAGCAUCA
# B14: chr15:38352922:38353023:+|3pUTR|ENSG00000166068|msi1|FALSE|unique (ssRNA)
# RNA: B11 RNA with C83U, C84A
# B15: chr15:76949589:76949706:+|3pUTR|ENSG00000117906|msi1_unk|total|mutant (ssRNA)
# RNA: GGGAGUUCUACAGUCCGACGAUCAUAAAUUUUUGUUUUUGUUCUAAGCCGAUUUAAUUUGGGAACUGACAGGACAAUGUUUUCCGGUUCCGCAUUUUGUUUAAAAACCUUUAAAGAAACCUUCCGAAGGACUCCGACCUCACACAACAGAGGAUUGAGCAUCA
# B16: chr7:38725943:38726055:-|3pUTR|ENSG00000006715|unk|total|mutant (ssRNA)
# RNA: GGGAGUUCUACAGUCCGACGAUCGAAAUUUUGGGGUCCACCGUGAAUAUUUUGUUAUUUAUUUGUUUGGCUCAUUCUUUAUACCGUAAUGGAAACAUAAGUCCCGGAGUCCGAAAUGAAUUUUUCCGACCUCCGUAAAACCAUCAACAGAGGAUUGAGCAUCA
# B17: ENSG00000168003:stop:overlap|stop_codon|ENSG00000168003|stop_codon|NA|stop_codon (ssRNA)
# RNA: GGGAGUUCUACAGUCCGACGAUCCUGACAUCCCAGGGGCUGUAAGUGCCAACAUGACUGUGAAGGUAAGAGUUCUAGAUGGGUAGAAACUGACCGGUGGAGGGUGGGCUGGGCUUGUAGAAGUCUGUACCCAGGGGAGCCCCUCAACAGAGGAUUGAGCAUCA
# B18: chr11:69651696:69651723:+|3pUTR|ENSG00000110092|msi1_unk|FALSE|overlapping (ssRNA)
# RNA: GGGAGUUCUACAGUCCGACGAUCGAGGAUUAGGUUCCAUCCUUUACGUGUUUAAAAAAAAGCAUAAAAACAUUUUAAAAACAUAGAAAAAUUCAGCAAACCAUUUUUAAAGUAGAAGAGGGUUUUAGGUAGAAAAACAUAUUCCAACAGAGGAUUGAGCAUCA
# B19: chr11:69651696:69651723:+|3pUTR|ENSG00000110092|msi1_unk|total|mutant (ssRNA)
# RNA: B18 RNA with U30C, A31C, U83C, A84C, U112C, A113C, U125C, A126C, U129C, A130C
# B20: chr4:67617988:67618115:-|3pUTR|ENSG00000033178|unk|FALSE|unique (ssRNA)
# RNA: GGGAGUUCUACAGUCCGACGAUCAAAUGUAGAAUGUUAAAAAUUAUUGCUAGGGUAGUCUUUUUUUUUUCCAGAAACCUAAUUAGGGUAUUAAAUUUUGUGUUUUUUUUGUUUUUUUUUUUUAAACAGAAGCAUGUUAUUUCACAACAGAGGAUUGAGCAUCA
# B21: chr2:16549458:16552935:-|three_prime_utr|ENSG00000197872|control|control|control (ssRNA)
# RNA: GGGAGUUCUACAGUCCGACGAUCUUGCUACUGGAGUCCUUUAACAACAUCUAUAACGAUAAAAAAUUCCUAAUUGUUUGUGGUAGUAUUUUAAUUCUAGAUGUGUUAUCUCUCUGGGAAGUAUAGUUUAUAGAAACACAAAAUCAACAGAGGAUUGAGCAUCA
# B22: chr4:138171112:138171219:-|3pUTR|ENSG00000151012|msi1|FALSE|unique (ssRNA)
# RNA: GGGAGUUCUACAGUCCGACGAUCUUUUUUUUUUUCACAUCAGUUUGAUCAGGAAAGUGUAUAACACAUCUUAGAGCAAGAGUUAGUUUGGUAUUAAAUCCUCAUUAGAACAACCACCUGUUUCACUAAUAACUUACCCCUGAUCAACAGAGGAUUGAGCAUCA
# B23: chr11:69651733:69651797:+|3pUTR|ENSG00000110092|msi1_unk|FALSE|overlapping (ssRNA)
# RNA: GGGAGUUCUACAGUCCGACGAUCAAAACAUUUUAAAAACAUAGAAAAAUUCAGCAAACCAUUUUUAAAGUAGAAGAGGGUUUUAGGUAGAAAAACAUAUUCUUGUGCUUUUCCUGAUAAAGCACAGCUGUAGUGGGGUUCUAGCAACAGAGGAUUGAGCAUCA
# B24: chr4:67617988:67618115:-|3pUTR|ENSG00000033178|unk|total|mutant (ssRNA)
# RNA: B20 RNA with U29C, A30C, U50C, A51C, U55C, A56C, U83C, A84C
# B25: chr4:168926953:168927063:+|3pUTR|ENSG00000129116|msi1_unk|FALSE|overlapping (ssRNA)
# RNA: GGGAGUUCUACAGUCCGACGAUCCAAAAGAGUUUUCUAACAAGGUUAAUACCUUAGUUCUUAACAUUUUUUUUCUUUAUGUGUAGUGUUUUCAUGCUACCUUGGUAGGAAACUUAUUUACAAACCAUAUUAAAAGGCUAAUUUCAACAGAGGAUUGAGCAUCA
# B26: chr4:168926953:168927063:+|3pUTR|ENSG00000129116|msi1_unk|total|mutant (ssRNA)
# RNA: B25 RNA with U54C, A55C, U83C, A84C, U105C, A106C
# Target: T1, UNK ZnF1-6 (called full-length)
# Experiment: nsRBNS (natural sequence RNA bind-n-seq); RBNS binding buffer (assumed for nsRBNS): 25 mM Tris pH 7.5, 150 mM KCl, 3 mM MgCl2, 0.01% Triton X-100, 500 ug/ml BSA, 20 U/ml SUPERase-In, 4 C; UNK is unkempt and MSI1 is Musashi-1; names of the RNAs are library labels; protein concentration not given here; high values mean tight binding
row,Binder,binding signal
1,B1,0.993 enrichment R
2,B2,0.624 enrichment R
3,B3,0.786 enrichment R
4,B4,0.507 enrichment R
5,B5,1.15 enrichment R
6,B6,1.07 enrichment R
7,B7,1.66 enrichment R
8,B8,1.39 enrichment R
9,B9,110 enrichment R
10,B10,13.5 enrichment R
11,B11,0.824 enrichment R
12,B12,2.18 enrichment R
13,B13,4.03 enrichment R
14,B14,1.48 enrichment R
15,B15,0.382 enrichment R
16,B16,0.419 enrichment R
17,B17,0.906 enrichment R
18,B18,13.5 enrichment R
19,B19,0.444 enrichment R
20,B20,28.1 enrichment R
21,B21,4.45 enrichment R
22,B22,2.58 enrichment R
23,B23,8.88 enrichment R
24,B24,0.765 enrichment R
25,B25,20.1 enrichment R
26,B26,1.12 enrichment R
